# Rows were chosen to be rich in hits. Some 0.36% of all compounds tested hit in one or more screens of this group.
# ERG Ets-DNA blk: ERG Ets/DNA interaction inhibition; P11308; fluorescence polarization, His-ERG Ets domain / labelled DNA; Potency, µM (titrated, usually from 76.9 µM), inactives show at the top dose FP activity, negative = inhibition, usual class: inhibitors; hit rate 0.028% among 370,000; AID 624246; active = well fitted inhibition curve with a large enough effect in the polarisation, with a control signal flat; inconclusive = small, poorly fitted or top-dose-only effect, or effect the other way, or a change in a side signal; inactive = no such curve, though single readings can be large or run the other way; the % refers to the polarisation;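 also: polarization taken with two DNA probes labelled with fluorescein and Texas red; potency is read from the fitted curve at half-maximal effect; % of control where 0% means no effect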
# Target sequence (P11308 whole entry, looked up, the tested form may be a part): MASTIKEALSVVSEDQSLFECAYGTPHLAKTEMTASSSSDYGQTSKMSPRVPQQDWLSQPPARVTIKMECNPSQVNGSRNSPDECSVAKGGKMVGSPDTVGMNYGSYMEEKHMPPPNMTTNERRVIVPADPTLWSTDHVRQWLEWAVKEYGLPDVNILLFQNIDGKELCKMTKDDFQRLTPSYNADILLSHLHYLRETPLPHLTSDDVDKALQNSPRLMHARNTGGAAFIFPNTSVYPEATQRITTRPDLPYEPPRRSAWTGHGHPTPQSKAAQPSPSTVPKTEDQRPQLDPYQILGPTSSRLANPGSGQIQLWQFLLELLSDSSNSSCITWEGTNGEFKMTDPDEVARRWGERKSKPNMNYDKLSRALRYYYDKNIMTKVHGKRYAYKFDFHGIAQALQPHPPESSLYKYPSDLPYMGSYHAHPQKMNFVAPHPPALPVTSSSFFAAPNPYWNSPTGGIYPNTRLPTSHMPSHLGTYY
#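 His-tagged ERG Ets domain (1 uM in the protein solution; 300mM KCl, 50mM Tris-HCl, 1mM EDTA, 1mM DTT, pH 7.5) received compound, then a probe mix of 5 nM fluorescein-DNA and 100nM Texas-615-DNA. Fluorescence polarization was read for both dyes.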
# PTHR1 agonist: PTHR1 (human) receptor agonism. HEK293 GP2 PTHR1 cells, GloSensor cAMP luminescence, 1 h. Potency, µM (doses to about 115 µM), for the others: at the top dose activation, hits mostly activators. hit rate 0.075% among 410,000; also: potency is read from the fitted curve at half-maximal effect; nearly all actives have a fitted effect of over 55% in size
#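 HEK-293-derived GP2 cells expressing PTHR1 and a GloSensor cAMP reporter, 3,000/well, plated overnight, given luciferin plus IBMX (each 0.5 mM as added) for 1 h at 37 °C, then compound for 1 h at 37 °C. Luminescence was read after 15 min at room temperature.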
# RGS4 inh: human RGS4 inhibition. P49798. hit rate 0.039% among 390,000. Transcreener GDP fluorescence polarization, RGS4-accelerated GTP hydrolysis. Potency, µM (series often up to 114 µM), for inactives: at the highest dose activity change, negative = inhibition, actives largely listed as inhibitors; also: potency is read from the fitted curve at half-maximal effect; % is scaled to controls: 0 for no effect and ±100 for the full control effect; nearly all actives have a fitted effect of over 75% in size
# Target sequence (P49798 whole entry, looked up): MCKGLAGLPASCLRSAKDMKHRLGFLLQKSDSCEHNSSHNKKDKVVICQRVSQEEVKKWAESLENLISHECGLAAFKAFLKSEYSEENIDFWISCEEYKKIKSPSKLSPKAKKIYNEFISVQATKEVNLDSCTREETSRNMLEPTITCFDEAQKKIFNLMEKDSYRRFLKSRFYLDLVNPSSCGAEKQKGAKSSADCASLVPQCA
#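 MLSMR compounds (23 nl, pin-transferred) preincubated 10 min at room temperature with a 500nM (2x) first reagent, then RGS4 at 900nM (2x) plus Transcreener GDP mix added; fluorescence polarization (620/688 nm) read before and after 90 min at 30 °C.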
# CCT modulator: cytosolic chaperonin activity modulation | purified chaperonin ATPase assay, HTRF ADP detection, 30 min | activity change, % (test concentration not listed), hits read low | hit rate 0.3% among 360,000; in the data active = activity change below about -30%; also: % is scaled to controls: 0 for no effect and ±100 for the full control effect
#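 TRiC (40 or 20 nM final, by batch activity) in 30 mM Tris pH 7.4, 100 mM KCl, 5 mM MgCl2, 1 mM DTT was treated with compound at 76 uM single dose, then 10 uM ATP, 30 min at 37 °C. ADP was read by HTRF Transcreener.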
# MmCpn inh: M. maripaludis TRiC chaperonin inhibition | purified Mm-Cpn ATPase, ADP Transcreener TR-FRET | AID 504842 | Potency, µM (top dose mostly 76.9 µM), without a hit: at the highest dose activity, negative = inhibition, actives largely listed as inhibitors | hit rate 0.031% among 330,000; also: potency is read from the fitted curve at half-maximal effect; % is scaled to controls: 0 for no effect and ±100 for the full control effect; nearly all actives have a fitted effect of over 80% in size
#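 Purified archaeal Mm-CPN (25nM final) preincubated 10 min at 37degC with compound, then 10uM ATP for 30 min at 37degC; ADP measured by HTRF Transcreener TR-FRET; buffer 30 mM TRIS pH 7.4, 100mM KCl, 5mM MgCl2, 1mM DTT.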
# An asterisk follows results filed as active; i = inactive; ? = inconclusive; · = no result shown; [ ] = remark or other dose. Unless noted, calls follow the shape of the dose curve; as a rule, active = well fitted curve in the direction sought with a large enough effect; inconclusive = small, poorly fitted or top-dose-only effect, or another doubt; inactive = no such curve, though single readings can be large; an effect the other way counts as inactive or inconclusive.
SMILES,ERG Ets-DNA blk,PTHR1 agonist,RGS4 inh,CCT modulator,MmCpn inh
CCOC(=O)N1CCN(C(=S)NC(=O)C2CCCC2)CC1,-6.5%,i,20.6%,-70.6*,-1.5%
Nc1ncnc2c1ncn2[C@@H]1O[C@H](COP(=O)(O)OP(=O)(O)OP(=O)(O)OP(=O)(O)OC[C@@H]2O[C@H](n3cnc4c(N)ncnc43)[C@@H](O)[C@H]2O)[C@@H](O)[C@H]1O,·,·,2.99µM*,·,·
C[C@@H]1C(=O)N(S(=O)(=O)c2ccc([N+](=O)[O-])cc2)[C@H]1c1ccccc1,·,·,14.9%,·,·
CCc1ccccc1N(CC(=O)N1CCc2ccccc2C1)S(C)(=O)=O,-14.6%,i,-14.7%,-31.0*,1.5%
Cc1ccc(-c2ccnc(-c3ccc(O)cc3)n2)cc1,-1.7%,-4.4%,-26.7%,-37.9*,0.4%
O=C1O/C(=C/Br)CCC1c1cccc2ccccc12 (configuration not stated),·,·,9.47µM*,·,·
CCN(CC)S(=O)(=O)c1ccc(OC)c(NC(=O)C(C)Oc2ccc3c(C)cc(=O)oc3c2)c1 (configuration not stated),-2.3%,-8.6%,-38.3%,-31.5*,-21.8%
O=C(Nc1nc(-c2ccc3ccccc3c2)cs1)C1CCN(S(=O)(=O)c2cccs2)CC1,·,-44.4%,-15.6%,-51.4*,-7.3%
Cc1occc1C(=O)N(Cc1nc(-c2ccccc2)no1)C(C)C,-3.7%,-81.5%,-39.4%,-72.2*,-2.9%
CCOc1ccc(S(=O)(=O)Nc2ccc(O)c(Sc3ncn[nH]3)c2)cc1,-0.3%,i,-13.6%,-38.4*,1.7%
CC12CCC=CC1C(c1ccc(F)c(/C=C/c3ccccc3)c1)N(Cc1ccccc1)C2=O (configuration not stated),·,·,-1.4%,·,·
CC1(c2nnc(-c3ccncc3)o2)CC(c2ccc([N+](=O)[O-])cc2)=NO1 (configuration not stated),-5.9%,-22.7%,12.1%,-62.3*,-1.0%
CC(=O)NC1=CC(=O)c2nonc2C1=O,·,·,-36.9%,·,·
CCN(C(=O)Cn1c(C(=O)OC)cc2sccc21)c1cccc(C)c1,-1.1%,i,7.6%,·,·
COc1ccc(-c2ccc(OC)c(C3C4C=CCC(C)C4C(=O)N3Cc3ccccc3)c2)cc1 (configuration not stated),·,·,-17.6%,·,·
Nc1nonc1C(=O)N/N=C/c1cc2c(cc1Br)OCO2,17.2%,-8.3%,-25.2%,-31.1*,-0.3%
Cc1cc(C)c(NC(=O)CCCC(=O)O)c(Cl)c1,-7.0%,25.5%[57.5 µM],4.8%,-50.1*,0.9%
CCc1ccc(NC(=O)C2CCCN(S(=O)(=O)c3cnc[nH]3)C2)cc1 (configuration not stated),9.0%,i,-11.9%,-74.3*,-3.1%
O=C(NCC(c1ccco1)N1CCCC1)c1cccc(S(=O)(=O)N2CCCCC2)c1 (configuration not stated),·,-59.7%,·,0.4,·
O=C1Cc2cc(S(=O)(=O)N3CCN(c4ccccc4)CC3)ccc2N1,?,-93.5%,2.3%,-0.4,-0.8%
C=CCN1C(=O)/C(=C\c2cccc(OC(=O)c3ccco3)c2)SC1=S,5.8%,-13.2%,-19.3%,-1.5,-0.6%
COc1cc(NC(=O)C2CCN(S(=O)(=O)c3ccc4[nH]c(=O)oc4c3)CC2)cc(OC)c1,-9.1%,0.767µM*,20.8%[11.4 µM],-3.2,-2.9%
CCOC(=O)c1cnn(-c2ccc(NS(=O)(=O)c3ccc(Cl)cc3)cc2)c1C(F)(F)F,5.7%,-11.3%,8.9%,-97.7*,-1.7%
O=c1c2ccccc2c(C=NCCCN2CCOCC2)c(O)n1Cc1ccc2c(c1)OCO2,-8.7%,i,10.0%,-37.9*,2.6%
COc1ccc(OC)c(NC(=O)CSc2nnc(C)n2Cc2ccccc2)c1,2.0%,11.5%[57.5 µM],7.1%,-49.2*,0.4%
SMILES,ERG Ets-DNA blk,PTHR1 agonist,RGS4 inh,CCT modulator,MmCpn inh
Cc1ccc(-c2onc(C)c2C)cc1S(=O)(=O)NCc1ccc(N(C)C)cc1,-1.2%,-19.8%,-17.0%,·,·
CC(C)c1ccc(S(=O)(=O)c2cnc(SCC(=O)Nc3cccc(C(F)(F)F)c3)nc2N)cc1,3.4%,-31.4%,-13.9%,·,·
Cc1cccc2cc(C#N)c(SCC(=O)N3CC(=O)Nc4ccccc43)nc12,6.5%,-14.1%,-9.4%,-45.1*,?
O=C(Nc1ccccc1C(=O)O)c1cc(S(=O)(=O)NCc2ccccc2)ccc1Cl,-8.0%,i,-8.4%,-60.1*,1.2%
Fc1c(F)c(C(F)(F)F)c(F)c(F)c1N/N=C\c1cccs1,·,-15.0%[57.5 µM],-1.6%,-36.9*,1.1%
COc1ccc(NC(=O)CNC(=O)c2nn(-c3ccc(OC)cc3OC)c(=O)c3ccccc23)c(OC)c1,-0.8%,-17.0%,-6.7%,-55.6*,0.6%
Cc1ccc(N(C(=O)c2csnn2)C(C(=O)NC2CCCCC2)c2ccccn2)c(C)c1 (configuration not stated),0.2%,-0.5%,1.2%,-31.7*,-0.2%
CCOC(=O)CN1N=C(/C=C/c2ccccc2)CCC1=O,8.5%,i,-10.1%,-47.8*,·
O=C(COC(=O)Cc1ccccc1F)Nc1ccc(Cl)cn1,2.3%,-0.1%,?,-32.8*,2.3%
CC(=O)Nc1cccc(-c2cn3ccccc3n2)c1,4.0%,-22.0%,-22.4%,-2.4,-2.9%
Cc1ccccc1S(=O)(=O)N1[C@@H](c2ccc(F)cc2)C(C(=O)O)=CC[C@H]1c1ccc(Cl)cc1,11.9%,-20.1%,-8.6%,-4.2,2.2%
CCCc1cc(=O)[nH]c(SCc2nc(-c3ccc(OC)cc3)no2)n1,2.8%,-17.7%,10.7%,·,·
Nc1ccc2c(c1)C(=O)c1ccc(N)cc1-2,4.8%,-17.5%,-0.4%,-61.8*,·
COC(=O)C(O)(NC(=O)NC(C)=O)C(F)(F)F (configuration not stated),1.5%,i,21.1%,-56.3*,-2.1%
COc1ccc(C(=O)CCC(=O)NC2=NCCS2)cc1,-3.3%,-14.6%,-23.8%,-81.1*,0.1%
Cc1ccccc1N1CCN(Cc2c[nH]c3ccccc23)CC1,4.4%,3.98µM*,-26.8%,2.9,2.0%
CC(C)(C)OC(=O)NC(Cc1ccccc1)C(=O)NC1COC2CC(n3ccc(=O)[nH]c3=O)OC12 (configuration not stated),·,·,-6.5%,·,·
O=C1N=C(N2CCOCC2)S/C1=C/c1cccs1,-2.1%,-12.5%[57.5 µM],2.0%,-3.1,-1.0%
COc1ccc(C(=O)N2CC(=O)Nc3ccc(C)cc3C2c2ccc(F)cc2)c(OC)c1 (configuration not stated),2.6%,i,13.6%,·,·
COc1ccc(C(=O)CN2C(=O)N(c3ccc(C(C)=O)cc3)S(=O)(=O)c3ccccc32)cc1,9.4%,-0.6%,14.7%,·,·
O=C(NCCN1CCCCC1)c1ccc(Cn2c(SCc3ccc(F)cc3)nc3cccnc32)cc1,1.3%,-27.3%,23.5%,·,·
O=C(c1ccc2c(c1)CCN2S(=O)(=O)c1ccc(Cl)cc1)N1CCN(c2ccccc2)CC1,-2.0%,-14.3%,7.6%,·,·
O=C1CCCCC1c1cccc2ccccc12 (configuration not stated),-10.5%,i,16.0%,-8.3,2.2%

# Source: PubChem (National Center for Advancing Translational Sciences (NCATS))
